From PubChem BioAssay AID1159580 (chemical genetic matrix, 2015)
Where “and” joins values, the source holds several entries; their conditions need not be identical. Equal values may be shown once. Hit rate of the full screen: of about 5,500 compounds, about 2,000 (36%) were called active. Roughly 18% stayed inconclusive and do not appear here. Cut-off read from the data, not from the text of the source: active = normalized growth mostly below about 0.91 (no sharp cut-off); inconclusive = no clear call, values can overlap the other calls; inactive = mostly above about 0.92. This is one part of the list.

Assay: chemical genetic growth profiling, strain panel (AID 1159580);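 note: tested at 20 µM; growth read once vehicle control cultures reached saturation at 30 °C; 1 = growth at the plate median or of vehicle wells; lower values mean less growth of the strain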
Settings: S. cerevisiae deletion strains, growth OD

Measured: normalized growth

O=C1CCCN1CC#CCN1CCCC1
inactive: locus YAL013W, strain DEP1, hits give low values 1.02 and 1.01 | locus YAL021C, strain ccr4, hits give low values 1.01 | locus YAL026C, strain drs2, hits give low values 1.03 | locus YAL030W, strain snc1, hits give low values 1.02 | locus YAL040C, strain CLN3, hits give low values 1.01 | locus YBL061C, strain skt5, hits give low values 1.02 | locus YBR009C, strain hhf1, hits give low values 1.01 | locus YBR021W, strain FUR4, hits give low values 0.985 and 1.01 | locus YBR023C, strain chs3, hits give low values 1.02 | locus YBR171W, strain sec66, hits give low values 1.02 | locus YBR229C, strain ROT2, hits give low values 1 and 1.01 | locus YBR231C, strain swc5, hits give low values 1.03 | locus YBR279W, strain paf1, hits give low values 1.01 | locus YCL011C, strain gbp2, hits give low values 1.02 | locus YCL016C, strain dcc1, hits give low values 1.02 | locus YCL029C, strain bik1, hits give low values 1.01 and 1.02 | locus YCL061C, strain MRC1 (second series), hits give low values 1 | locus YCL069W, strain vba3, hits give low values 1.02 | locus YCR088W, strain abp1, hits give low values 1.03 | locus YDL005C, strain med2, hits give low values 1.03 | locus YDL035C, strain GPR1, hits give low values 1 and 1.03 | locus YDL040C, strain nat1, hits give low values 1.01 | locus YDL074C, strain BRE1, hits give low values 0.994 and 1.02 | locus YDL101C, strain DUN1, hits give low values 0.997 and 1.01 | locus YDL134C, strain PPH21, hits give low values 1.01 | locus YDL185W, strain tfp1, hits give low values 1.03 and 1.01 | locus YDL192W, strain arf1, hits give low values 1.01 and 1.02 | locus YDR001C, strain nth1, hits give low values 1.02 | locus YDR069C, strain doa4, hits give low values 1.03 | locus YDR101C, strain arx1, hits give low values 0.979 and 1.01 | locus YDR137W, strain rgp1, hits give low values 1.03 | locus YDR150W, strain NUM1, hits give low values 1.01 and 1 and 1.02 | locus YDR159W, strain sac3, hits give low values 0.999 | locus YDR162C, strain NBP2, hits give low values 1.02 and 1.01 | locus YDR195W, strain ref2 1.02 | locus YDR297W, strain sur2, hits give low values 1.02 | locus YDR318W, strain mcm21, hits give low values 1.01 and 1.02 | locus YDR334W, strain swr1, hits give low values 1.02 | locus YDR335W, strain msn5, hits give low values 1.02 | locus YDR363W, strain ESC2, hits give low values 1.01 | locus YDR388W, hits give low values 1.01 | locus YDR392W, strain spt3, hits give low values 1.01 | locus YDR502C, strain sam2, hits give low values 1.02 and 1.01 | locus YEL003W, strain gim4, hits give low values 1.02 | locus YEL037C, strain rad23, hits give low values 1.02 | locus YEL061C, strain CIN8 (second series), hits give low values 1.02 | locus YEL061C, strain CIN8, hits give low values 1 | locus YER002W, strain NOP16, hits give low values 0.985 | locus YER015W, strain faa2, hits give low values 1.02 | locus YER016W, strain bim1, hits give low values 1.01 | locus YER110C, hits give low values 1.02 | locus YER111C, strain swi4, hits give low values 1.03 | locus YER155C, strain BEM2 (second series), hits give low values 1.03 | locus YER155C, strain BEM2, hits give low values 0.994 and 1.01 | locus YER167W, strain BCK2, hits give low values 1 and 1.02 | locus YFR010W, strain ubp6, hits give low values 1.03 | locus YGL078C, strain dbp3, hits give low values 1.02 and 0.999 | locus YGL086W, strain mad1, hits give low values 0.999 and 1.03 | locus YGL167C, strain pmr1, hits give low values 1.01 | locus YGL173C, strain kem1, hits give low values 1.01 | locus YGL227W, strain vid30, hits give low values 1.02 | locus YGL240W, strain doc1, hits give low values 1.02 | locus YGL248W, strain PDE1, hits give low values 1.02 and 1.01 | locus YGL253W, strain hxk2, hits give low values 1.02 | locus YGR078C, strain PAC10, hits give low values 1 and 0.996 and 1.01 | locus YGR135W, strain pre9, hits give low values 1.04 and 0.991 | locus YGR229C, strain SMI1, hits give low values 1 | locus YGR252W, strain gcn5, hits give low values 1.1 and 1.03 | locus YHR013C, strain ard1, hits give low values 1.04 | locus YHR027C, strain rpn1, hits give low values 1.02 | locus YHR030C, strain SLT2, hits give low values 1.01 and 1.02 | locus YHR079C, strain IRE1 (second series), hits give low values 1.01 and 1.02 | locus YHR079C, strain IRE1, hits give low values 1.02 | locus YHR094C, strain hxt1, hits give low values 1.01 | locus YHR129C, strain ARP1, hits give low values 1 | locus YHR142W, strain chs7, hits give low values 1.05 | locus YHR200W, strain rpn10, hits give low values 1.01 and 1.02 | locus YIL066C, strain RNR3, hits give low values 1.02 and 1.03 | locus YIL073C, strain SPO22, hits give low values 1.06 and 1.1 | locus YIL125W, strain kgd1, hits give low values 1 and 1.01 | locus YIR030C, strain dcg1, hits give low values 1.01 and 1.02 | locus YJL092W, strain hpr5, hits give low values 1.01 | locus YJL095W, strain BCK1 (second series), hits give low values 1.02 | locus YJL095W, strain BCK1, hits give low values 1 and 1.03 and 0.996 | locus YJL115W, strain asf1, hits give low values 1.04 | locus YJL129C, strain trk1, hits give low values 1.04 | locus YJL134W, strain LCB3, hits give low values 1.01 | locus YJL154C, strain vps35, hits give low values 1.01 | locus YJL164C, strain tpk1, hits give low values 1.02 | locus YJL166W, strain qcr8, hits give low values 1.02 | locus YJL168C, strain set2, hits give low values 1 and 1.02 | locus YJL187C, strain SWE1 (second series), hits give low values 0.999 and 1 | locus YJL187C, strain SWE1, hits give low values 1.02 | locus YJR043C, strain POL32, hits give low values 1 and 1.02 | locus YJR066W, strain TOR1, hits give low values 0.971
